Experimental data reported in article PMC7862700, “An all-to-all approach to the identification of sequence-specific readers for epigenetic DNA modifications on cytosine”.

Assays:
Assay in all cases: DAPPL (digital affinity profiling via proximity ligation, sequencing); 10 mM Tris-HCl pH 7.5, 50 mM NaCl, 1 mM DTT, 4% glycerol, room temperature, 30 min; GST-TFs on glutathione beads, 16-mer random dsDNA library, 0.1% formaldehyde crosslink after washing; high values mean tight binding
Conditions in all cases: protein: recombinant; tags: N-terminal GST; dsDNA, one strand shown
[1] = target: T1, FLI1 (Homo sapiens, UniProt Q01543 1-452)
T1 sequence: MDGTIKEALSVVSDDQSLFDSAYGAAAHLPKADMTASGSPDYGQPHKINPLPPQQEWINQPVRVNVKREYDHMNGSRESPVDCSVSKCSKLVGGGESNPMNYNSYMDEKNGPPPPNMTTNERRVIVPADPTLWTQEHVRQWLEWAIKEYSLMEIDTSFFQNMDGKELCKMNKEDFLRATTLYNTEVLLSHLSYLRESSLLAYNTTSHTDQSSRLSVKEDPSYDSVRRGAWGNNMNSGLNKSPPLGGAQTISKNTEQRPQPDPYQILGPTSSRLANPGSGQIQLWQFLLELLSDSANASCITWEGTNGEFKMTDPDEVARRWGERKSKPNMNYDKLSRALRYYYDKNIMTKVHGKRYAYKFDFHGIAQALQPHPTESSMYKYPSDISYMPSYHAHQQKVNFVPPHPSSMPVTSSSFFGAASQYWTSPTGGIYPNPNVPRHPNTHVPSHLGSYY
Summary of the method: (§1)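 Each value of binding signal is a hexamer's read frequency for a factor divided by the same hexamer's frequency in the tag-only sample. Barcoded, bead-captured GST fusions of human transcription factors made in yeast were pooled with that sample and incubated with 200 nmole of a random double-stranded 16-mer DNA library in Tris/NaCl/DTT/glycerol buffer at room temperature for 30 min. Washing, 0.1% formaldehyde crosslinking, proximity ligation, PCR and Illumina NextSeq500 sequencing followed.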

[2] = target: ELF1 (Homo sapiens, UniProt P32519 1-619)
ELF1, sequence (P32519 whole entry): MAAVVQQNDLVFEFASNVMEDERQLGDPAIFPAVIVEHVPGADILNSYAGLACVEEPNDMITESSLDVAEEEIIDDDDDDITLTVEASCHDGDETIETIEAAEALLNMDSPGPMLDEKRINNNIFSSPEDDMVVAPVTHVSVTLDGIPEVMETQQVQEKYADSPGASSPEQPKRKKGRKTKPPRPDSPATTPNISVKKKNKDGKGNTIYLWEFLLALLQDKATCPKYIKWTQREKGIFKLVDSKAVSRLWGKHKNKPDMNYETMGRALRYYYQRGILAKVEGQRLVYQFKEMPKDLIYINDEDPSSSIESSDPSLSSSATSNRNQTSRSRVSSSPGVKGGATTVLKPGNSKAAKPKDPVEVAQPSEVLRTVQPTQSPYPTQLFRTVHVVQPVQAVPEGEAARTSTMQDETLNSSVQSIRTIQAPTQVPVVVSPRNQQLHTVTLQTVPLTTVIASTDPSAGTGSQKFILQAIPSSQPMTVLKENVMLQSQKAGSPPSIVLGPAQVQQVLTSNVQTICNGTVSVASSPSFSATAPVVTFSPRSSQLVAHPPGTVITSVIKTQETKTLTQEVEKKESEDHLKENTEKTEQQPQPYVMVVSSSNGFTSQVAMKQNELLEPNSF
Summary of the method: as §1

[3] = target: T2, EHF (Homo sapiens, UniProt Q9NZC4 1-300)
T2 sequence: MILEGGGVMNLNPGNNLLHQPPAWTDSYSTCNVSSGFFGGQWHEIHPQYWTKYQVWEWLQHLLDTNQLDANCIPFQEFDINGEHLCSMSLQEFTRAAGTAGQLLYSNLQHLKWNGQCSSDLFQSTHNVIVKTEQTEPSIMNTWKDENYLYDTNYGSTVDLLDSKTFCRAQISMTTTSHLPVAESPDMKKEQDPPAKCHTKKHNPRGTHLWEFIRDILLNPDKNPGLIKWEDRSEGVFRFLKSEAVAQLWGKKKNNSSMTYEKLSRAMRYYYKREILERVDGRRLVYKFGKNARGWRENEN
Summary of the method: as §1

[4] = target: SPIB (Homo sapiens, UniProt Q01892 1-262)
SPIB, sequence (Q01892 whole entry): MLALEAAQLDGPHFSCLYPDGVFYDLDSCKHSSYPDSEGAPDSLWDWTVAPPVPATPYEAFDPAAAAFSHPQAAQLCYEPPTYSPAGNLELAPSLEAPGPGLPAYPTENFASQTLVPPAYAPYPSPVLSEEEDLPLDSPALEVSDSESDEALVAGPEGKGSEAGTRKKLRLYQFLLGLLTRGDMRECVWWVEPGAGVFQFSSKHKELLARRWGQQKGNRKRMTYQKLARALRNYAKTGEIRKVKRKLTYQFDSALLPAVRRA
Summary of the method: as §1

[5] = target: T3, ELK3 (Homo sapiens, UniProt P41970 1-407)
T3 sequence: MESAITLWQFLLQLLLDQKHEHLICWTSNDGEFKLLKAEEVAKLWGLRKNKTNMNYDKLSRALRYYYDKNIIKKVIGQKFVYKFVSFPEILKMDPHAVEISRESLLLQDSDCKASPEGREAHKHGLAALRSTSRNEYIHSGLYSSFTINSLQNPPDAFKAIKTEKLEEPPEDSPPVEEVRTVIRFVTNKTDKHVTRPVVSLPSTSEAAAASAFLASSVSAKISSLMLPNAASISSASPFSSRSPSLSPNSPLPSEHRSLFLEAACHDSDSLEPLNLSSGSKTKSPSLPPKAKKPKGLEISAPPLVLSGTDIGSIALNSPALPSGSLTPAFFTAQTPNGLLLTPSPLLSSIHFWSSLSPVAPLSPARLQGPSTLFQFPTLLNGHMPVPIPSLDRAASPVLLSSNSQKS
Summary of the method: as §1

[6] = target: T4, ELK1 (Homo sapiens, UniProt P19419 1-428)
T4 sequence: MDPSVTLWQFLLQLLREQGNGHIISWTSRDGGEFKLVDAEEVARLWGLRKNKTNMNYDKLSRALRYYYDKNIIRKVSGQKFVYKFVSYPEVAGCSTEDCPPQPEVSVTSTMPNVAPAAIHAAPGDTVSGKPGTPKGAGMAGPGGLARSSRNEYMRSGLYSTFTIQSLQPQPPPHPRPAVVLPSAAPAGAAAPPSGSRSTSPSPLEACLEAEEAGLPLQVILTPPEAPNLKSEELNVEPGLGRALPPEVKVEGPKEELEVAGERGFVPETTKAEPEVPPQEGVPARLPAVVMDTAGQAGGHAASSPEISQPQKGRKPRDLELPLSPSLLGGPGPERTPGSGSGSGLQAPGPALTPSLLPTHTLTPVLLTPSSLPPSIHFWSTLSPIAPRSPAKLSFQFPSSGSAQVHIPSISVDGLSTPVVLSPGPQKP
Summary of the method: as §1

[7] = target: SPI1 (Homo sapiens, UniProt P17947 1-270)
Summary of the method: as §1

[8] = target: T5, GABPA (Homo sapiens, UniProt Q06546 1-454)
T5 sequence: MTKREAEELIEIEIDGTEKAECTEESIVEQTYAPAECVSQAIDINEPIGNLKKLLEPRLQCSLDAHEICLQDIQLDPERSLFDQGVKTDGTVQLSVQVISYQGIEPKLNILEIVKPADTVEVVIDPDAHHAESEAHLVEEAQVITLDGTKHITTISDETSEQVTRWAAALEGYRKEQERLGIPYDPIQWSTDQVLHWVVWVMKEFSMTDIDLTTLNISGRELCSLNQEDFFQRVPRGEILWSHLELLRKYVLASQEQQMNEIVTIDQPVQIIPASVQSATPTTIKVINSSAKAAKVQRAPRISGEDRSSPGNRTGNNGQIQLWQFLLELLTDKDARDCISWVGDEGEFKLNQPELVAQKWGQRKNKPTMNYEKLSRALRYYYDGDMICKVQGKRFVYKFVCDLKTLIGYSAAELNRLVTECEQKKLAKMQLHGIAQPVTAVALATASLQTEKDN
Summary of the method: as §1

[9] = target: T6, ERG (Homo sapiens, UniProt P11308 1-479)
T6 sequence: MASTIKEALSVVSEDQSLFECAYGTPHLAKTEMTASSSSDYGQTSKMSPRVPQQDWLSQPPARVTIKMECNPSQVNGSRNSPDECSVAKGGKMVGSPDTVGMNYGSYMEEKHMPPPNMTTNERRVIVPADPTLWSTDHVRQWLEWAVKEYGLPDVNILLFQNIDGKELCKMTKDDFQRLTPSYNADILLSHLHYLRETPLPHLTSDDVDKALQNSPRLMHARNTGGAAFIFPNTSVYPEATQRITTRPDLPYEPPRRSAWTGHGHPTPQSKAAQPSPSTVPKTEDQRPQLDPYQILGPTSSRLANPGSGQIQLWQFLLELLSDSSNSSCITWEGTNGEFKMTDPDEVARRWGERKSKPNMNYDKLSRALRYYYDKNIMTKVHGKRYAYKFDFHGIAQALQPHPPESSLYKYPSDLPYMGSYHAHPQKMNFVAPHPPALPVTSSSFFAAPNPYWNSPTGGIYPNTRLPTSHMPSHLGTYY
Summary of the method: as §1

Row | Sequence | binding signal [1] | binding signal [2] | binding signal [3] | binding signal [4] | binding signal [5] | binding signal [6] | binding signal [7] | binding signal [8] | binding signal [9]
1 | TCATCG | 1.12 fold enrichment (6-mer frequency, TF over GST control) | 1.01 fold enrichment (6-mer frequency, TF over GST control) | 1.05 fold enrichment (6-mer frequency, TF over GST control) | 1.13 fold enrichment (6-mer frequency, TF over GST control) | 1.02 fold enrichment (6-mer frequency, TF over GST control) | – | – | – | –
2 | CATGTA | 1.15 fold enrichment (6-mer frequency, TF over GST control) | 1.11 fold enrichment (6-mer frequency, TF over GST control) | 1.04 fold enrichment (6-mer frequency, TF over GST control) | – | 1.13 fold enrichment (6-mer frequency, TF over GST control) | 1.06 fold enrichment (6-mer frequency, TF over GST control) | 1.02 fold enrichment (6-mer frequency, TF over GST control) | – | –
3 | GGCTTA | 1.05 fold enrichment (6-mer frequency, TF over GST control) | 1.08 fold enrichment (6-mer frequency, TF over GST control) | 1.02 fold enrichment (6-mer frequency, TF over GST control) | – | 1.01 fold enrichment (6-mer frequency, TF over GST control) | – | 1.02 fold enrichment (6-mer frequency, TF over GST control) | 1.17 fold enrichment (6-mer frequency, TF over GST control) | 1.04 fold enrichment (6-mer frequency, TF over GST control)
4 | GAATCT | 1.03 fold enrichment (6-mer frequency, TF over GST control) | 1.04 fold enrichment (6-mer frequency, TF over GST control) | 1.06 fold enrichment (6-mer frequency, TF over GST control) | 1.1 fold enrichment (6-mer frequency, TF over GST control) | 1.08 fold enrichment (6-mer frequency, TF over GST control) | – | 1.07 fold enrichment (6-mer frequency, TF over GST control) | 1.15 fold enrichment (6-mer frequency, TF over GST control) | 1.04 fold enrichment (6-mer frequency, TF over GST control)
5 | TTGGCT | 1.15 fold enrichment (6-mer frequency, TF over GST control) | 1.13 fold enrichment (6-mer frequency, TF over GST control) | 1.12 fold enrichment (6-mer frequency, TF over GST control) | – | 1 fold enrichment (6-mer frequency, TF over GST control) | 1.07 fold enrichment (6-mer frequency, TF over GST control) | – | – | –
6 | CATCGA | 1.12 fold enrichment (6-mer frequency, TF over GST control) | 1.12 fold enrichment (6-mer frequency, TF over GST control) | 1.16 fold enrichment (6-mer frequency, TF over GST control) | 1.03 fold enrichment (6-mer frequency, TF over GST control) | 1.03 fold enrichment (6-mer frequency, TF over GST control) | – | 1.09 fold enrichment (6-mer frequency, TF over GST control) | – | –
7 | TTTGAG | 1.13 fold enrichment (6-mer frequency, TF over GST control) | 1.13 fold enrichment (6-mer frequency, TF over GST control) | 1.09 fold enrichment (6-mer frequency, TF over GST control) | 1.12 fold enrichment (6-mer frequency, TF over GST control) | – | – | 1.16 fold enrichment (6-mer frequency, TF over GST control) | 1.28 fold enrichment (6-mer frequency, TF over GST control) | 1.05 fold enrichment (6-mer frequency, TF over GST control)
8 | CATAAA | 1 fold enrichment (6-mer frequency, TF over GST control) | – | – | 1.01 fold enrichment (6-mer frequency, TF over GST control) | – | – | – | – | –
9 | TTCCAG | 1.03 fold enrichment (6-mer frequency, TF over GST control) | 1.02 fold enrichment (6-mer frequency, TF over GST control) | – | 1.1 fold enrichment (6-mer frequency, TF over GST control) | 1.07 fold enrichment (6-mer frequency, TF over GST control) | 1.02 fold enrichment (6-mer frequency, TF over GST control) | 1.05 fold enrichment (6-mer frequency, TF over GST control) | – | –
10 | TCTAGG | 1.12 fold enrichment (6-mer frequency, TF over GST control) | 1.05 fold enrichment (6-mer frequency, TF over GST control) | – | 1.11 fold enrichment (6-mer frequency, TF over GST control) | 1.07 fold enrichment (6-mer frequency, TF over GST control) | – | – | 1.1 fold enrichment (6-mer frequency, TF over GST control) | 1.02 fold enrichment (6-mer frequency, TF over GST control)
